Dicer processing = blocks human Dicer maturation of pre-miR-21; Q9UPY3; actives 6% (n = 47,000); cat-ELCCA pre-miR-21 Dicer processing, chemiluminescence; active compounds read high; z-score at 25 µM; in the data active means z-score above about 3, passing the limit was not always enough;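 further: higher signal means more uncleaved substrate so more Dicer inhibition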
Target sequence (Q9UPY3 whole entry, looked up): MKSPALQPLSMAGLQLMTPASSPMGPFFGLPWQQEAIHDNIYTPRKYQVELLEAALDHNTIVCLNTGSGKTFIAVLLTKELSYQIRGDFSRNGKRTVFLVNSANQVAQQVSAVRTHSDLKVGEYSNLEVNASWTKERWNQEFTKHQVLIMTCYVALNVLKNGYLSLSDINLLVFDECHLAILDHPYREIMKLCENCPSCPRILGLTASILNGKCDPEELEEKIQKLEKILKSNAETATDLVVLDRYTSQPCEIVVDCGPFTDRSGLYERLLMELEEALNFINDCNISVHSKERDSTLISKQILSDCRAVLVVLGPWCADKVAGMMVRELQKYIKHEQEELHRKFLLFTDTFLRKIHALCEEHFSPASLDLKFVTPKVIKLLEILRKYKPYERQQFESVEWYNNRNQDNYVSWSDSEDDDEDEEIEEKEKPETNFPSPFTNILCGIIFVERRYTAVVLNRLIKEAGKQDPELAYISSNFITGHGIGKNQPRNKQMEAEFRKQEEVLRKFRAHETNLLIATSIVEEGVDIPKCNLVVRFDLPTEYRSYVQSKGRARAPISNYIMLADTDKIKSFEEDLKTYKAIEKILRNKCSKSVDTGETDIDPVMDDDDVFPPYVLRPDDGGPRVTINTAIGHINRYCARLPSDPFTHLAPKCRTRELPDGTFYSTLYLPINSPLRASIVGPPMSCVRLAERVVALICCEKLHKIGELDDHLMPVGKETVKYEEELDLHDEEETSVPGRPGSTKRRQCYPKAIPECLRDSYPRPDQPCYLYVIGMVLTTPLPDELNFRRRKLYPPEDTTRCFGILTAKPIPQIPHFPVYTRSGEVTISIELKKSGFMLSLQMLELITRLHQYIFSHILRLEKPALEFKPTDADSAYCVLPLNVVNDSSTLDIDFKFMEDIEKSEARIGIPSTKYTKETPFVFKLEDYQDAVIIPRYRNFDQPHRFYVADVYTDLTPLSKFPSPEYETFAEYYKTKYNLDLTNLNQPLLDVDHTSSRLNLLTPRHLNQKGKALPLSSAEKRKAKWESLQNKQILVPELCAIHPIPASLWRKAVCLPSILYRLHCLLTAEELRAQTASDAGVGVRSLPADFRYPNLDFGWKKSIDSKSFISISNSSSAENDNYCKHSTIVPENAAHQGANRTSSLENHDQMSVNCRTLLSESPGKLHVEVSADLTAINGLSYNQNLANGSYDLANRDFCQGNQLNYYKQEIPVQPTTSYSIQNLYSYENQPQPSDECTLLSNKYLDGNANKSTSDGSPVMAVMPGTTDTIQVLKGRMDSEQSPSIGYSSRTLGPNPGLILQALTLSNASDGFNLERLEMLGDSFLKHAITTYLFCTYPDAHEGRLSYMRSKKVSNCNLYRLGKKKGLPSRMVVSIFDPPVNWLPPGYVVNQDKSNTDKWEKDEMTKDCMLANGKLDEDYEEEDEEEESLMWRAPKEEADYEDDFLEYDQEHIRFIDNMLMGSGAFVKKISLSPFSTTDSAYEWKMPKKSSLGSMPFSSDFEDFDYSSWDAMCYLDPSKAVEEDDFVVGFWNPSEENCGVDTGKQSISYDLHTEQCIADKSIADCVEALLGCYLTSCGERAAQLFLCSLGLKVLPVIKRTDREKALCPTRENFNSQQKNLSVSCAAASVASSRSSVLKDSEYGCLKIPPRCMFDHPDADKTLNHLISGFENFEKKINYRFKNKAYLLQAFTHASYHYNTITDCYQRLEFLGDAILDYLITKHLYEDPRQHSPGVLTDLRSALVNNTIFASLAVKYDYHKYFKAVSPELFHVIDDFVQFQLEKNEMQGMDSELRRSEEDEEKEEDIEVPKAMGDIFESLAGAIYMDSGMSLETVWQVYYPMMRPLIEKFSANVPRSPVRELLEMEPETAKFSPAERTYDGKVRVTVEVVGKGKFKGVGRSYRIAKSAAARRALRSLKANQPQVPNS
Of the large screens only hits and unclear results are named; the others gave an inactive call. This is one part of a sample in which hits are shown more often than they occur.

CCC(Nc1nc(-c2ccccc2)nc2ccccc12)C(=O)O (stereo unspecified)	none
N#Cc1c(-c2ccc(Cl)c(Cl)c2)cc(-c2ccc(Cl)cc2)[nH]c1=O	none
Clc1ccc(-c2nnc3ccc4ccccc4n23)cc1	none
CC(C)(C)NC(=O)Oc1noc2cc(Cl)ccc12	none
NC(=O)N/N=C/c1ccc(-c2ccc(C(F)(F)F)cc2[N+](=O)[O-])o1	none
CN1C2CCC1CC(NC(=O)CSc1ccc(F)cc1F)C2 (stereo unspecified)	none
Cc1ccc(F)cc1NC(=O)Nc1cc(C(C)(C)C)nn1C	Dicer processing 4
NC(=O)CN1C(C(=O)c2ccccc2)=C(NCc2ccccc2)c2ccccc2S1(=O)=O	none
C/C(Nc1ccccc1C)=C1/CCOC1=O	Dicer processing 4
CC(C)NC(=S)NNC(=O)C1CC2CCC1O2 (stereo unspecified)	none
Cc1ccc2c(C)c(C(=O)N(Cc3ccc(N(C)C)cc3)C3CCS(=O)(=O)C3)oc2c1 (stereo unspecified)	Dicer processing 5.1
Cc1ccc(OCCSc2nc(C)cc(=O)[nH]2)cc1	Dicer processing 4.9
COc1ccc(NS(=O)(=O)c2ccc3c4c(cccc24)C(=O)N3)cc1	none
CCc1ccc(N2C(=O)C3NN=C(C(=O)OCc4ccccc4)C3C2=O)cc1 (stereo unspecified)	none
Clc1ccc(C2C=C(c3ccccc3)Nc3nnnn32)cc1 (stereo unspecified)	none
Cc1cccc(Cl)c1NC(=S)N1CC(C)OC(C)C1 (stereo unspecified)	none
CCOC(=O)C1=C(C)Nc2nc3ccccc3n2C1/C=C/c1ccccc1 (stereo unspecified)	Dicer processing 3.8
COc1ccc(-c2noc(COc3ccccc3)n2)cc1OC	none
N#Cc1nc(COc2ccccc2Cl)oc1N1CCOCC1	none
O=C(CSc1nccc(-c2cccs2)n1)c1cc(-c2ccc(Cl)c(Cl)c2)no1	Dicer processing 4.02
C=CCOc1ccc(C(=O)N(Cc2ccc(OC)c(OC)c2)C2CCS(=O)(=O)C2)cc1 (stereo unspecified)	none
O=C1c2cccc3cccc(c23)C(=O)N1CCCNCCO	none
NC(=O)c1c(Nc2ccccc2)sc(C(=O)c2ccccc2)c1N	none
COc1n[nH]c(C(=O)Nc2ccccc2F)c1[N+](=O)[O-]	none
Nc1nc2c(c(=O)[nH]1)C(c1ccc(OCc3ccc(F)cc3)cc1)CC(=O)N2 (stereo unspecified)	none
Cc1ccc(C)c(-c2csc(Nc3ccc(S(N)(=O)=O)cc3)n2)c1	Dicer processing 5.1
Cc1nn2c(=O)/c(=C/c3ccccc3Cl)sc2nc1=O	none
Cc1ccc(/C(C#N)=C2C=C(Cl)/C(=N/O)C=C\2Cl)cc1	Dicer processing 3.8
Cn1nc(-c2ccc(Cl)cc2)cc1NS(=O)(=O)c1ccc(F)cc1	none
CCCCC(=O)N(c1ccc2oc(=O)sc2c1)S(=O)(=O)c1ccc(C(=O)O)cc1	none
Cc1ccc(N2C(=O)CSC23C(=O)Nc2ccccc23)cc1 (stereo unspecified)	Dicer processing 3.8
CC1=C(C(=O)OCc2ccccc2)C(c2cccc(F)c2)C2=C(CCCC2=O)N1 (stereo unspecified)	none
COc1cc(/C=N/N)cc(OC)c1OC	none
COC(=O)C(C)Oc1ccc2c(=O)c(Oc3ccccc3Cl)coc2c1 (stereo unspecified)	none
Cn1c(=O)[nH]c(=O)c2c1nc(NCCCO)n2CCO	none
N#Cc1cnc2c(-c3ccc(Cl)cc3)cnn2c1N	none
O=C1CC(c2ccco2)CC2=C1C(c1ccc(Cl)cc1)N(C(=O)c1ccccc1)c1ccccc1N2 (stereo unspecified)	none
O=C(Cn1nc(C(F)(F)F)c2c1CCC2)Nc1ccc2c(c1)OCO2	none
CSc1nn(-c2ccccc2)cc1C(N)=S	none
COc1cccc(OC)c1C(=O)Oc1ccc2c(=O)c(Oc3ccccc3Br)coc2c1	none
COc1cc(I)c(OC)cc1I	none
CCOc1cc(C2C(C(=O)OC3CCCC3)=C(C)NC3=C2C(=O)CCC3)cc(Br)c1O (stereo unspecified)	none
O=C(Nc1ccc2c(c1)OCCO2)c1cccc(C(=O)Nc2ccc3c(c2)OCCO3)n1	none
O=C(O)CCS(=O)(=O)CCC(=O)O	none
CS(=O)(=N/C=C(\C#N)S(=O)(=O)c1ccc(C(F)(F)F)cn1)c1ccc(Oc2ccc([N+](=O)[O-])cn2)cc1 (stereo unspecified)	none
O=S(=O)(NN1C2CSC1CS2)c1ccc(F)c(Cl)c1	none
O=C(c1cc2n(n1)C(C(F)(F)F)CC(c1ccc(Cl)cc1)N2)N1CCCC1 (stereo unspecified)	none
COc1ccc(-c2c(C)nn3c(C)cc(C)nc23)cc1OC	Dicer processing 4.8
C=CCN1C(=O)C2(/C(=C(/O)c3ccc(C)c(F)c3)C(=O)C(=O)N2CCCN(C)C)c2ccccc21 (stereo unspecified)	none
CS(=O)(=O)c1ncc(OCc2ccccc2)cn1	none
CN(C(=O)Nc1ccccc1)n1cnc2ccsc2c1=O	Dicer processing 5.4
Cc1ccc(SCC(=O)Nc2nnc(SCC(=O)Nc3ccc(F)c(F)c3F)s2)cc1	none
Cn1c(=O)n(C)c2cc(S(=O)(=O)Nc3ccccc3O)ccc21	none
O=C(c1cccs1)n1ccc(-c2ccc(C#Cc3ccccc3)s2)n1	none
CC(C)(C(=O)Nc1ccccc1)S(=O)(=O)c1ccc(C(F)(F)F)cn1	none
CCc1nnc(/N=C/c2cc(-c3ccccc3)sc2O)s1	none
O=[N+]([O-])c1ccc(Oc2c(Cl)cccc2Cl)nc1	none
Cc1cc2n(n1)C(c1ccc(N3CCCC3)cc1)Nc1ccccc1-2 (stereo unspecified)	Dicer processing 4.48
CCCc1cnc(N2CCN(c3ncnc4scc(-c5ccccc5)c34)CC2)nc1	none
CCOC(=O)C1=C(C)Nc2nc3ccccc3n2C1c1ccc(O)cc1 (stereo unspecified)	none
CNC(=O)Nc1nncnc1C(=O)O	none
Cc1cc(C)cc(-c2nc(-c3ccccc3)no2)c1	Dicer processing 4.7
COc1ccc(OC(=O)c2ccncc2)cc1	none
CCOc1ccc2c(c1)CN(Cc1ccc(Cl)cc1)CO2	none
CCOC(=O)c1sc2nc3n(c(=O)c2c1C)CCCC3C(=O)OCC (stereo unspecified)	none
Cn1c(SCc2cccc(C#N)c2)nnc1C(F)(F)F	none
COC(=O)C1=C(N)n2c(s/c(=C\c3ccc(Cl)cc3)c2=O)=C(C#N)C1c1ccc(Cl)cc1 (stereo unspecified)	none
CSc1nc(C=Nc2ccccc2)c(O)n1Cc1ccccc1Cl	Dicer processing 5.1
Cc1cccc(Cl)c1/C=N/NC(N)=S	none
C=CCN1C(=O)C2(/C(=C(/O)c3ccc(C)cc3)C(=O)C(=O)N2CC2CCCO2)c2ccccc21 (stereo unspecified)	none
CCOC(=O)c1cc(OCCOC)c(OCCOC)cc1NS(=O)(=O)c1cn(C)cn1	none
O=C1CC(c2ccccc2)Oc2cc(Cl)ccc21 (stereo unspecified)	none
Clc1ccc2c(c1)CN(Cc1ccccc1)CO2	Dicer processing 3.3
O=C1C2C3C=CC(O3)C2C(=O)N1OCc1ccc([N+](=O)[O-])cc1 (stereo unspecified)	none
O=S(=O)(Nc1ccc(Br)c2cccnc12)c1ccccc1	Dicer processing 4.7
CCCOc1ccccc1C1C(C(=O)OCC)=C(C)NC2=C1C(=O)CC(c1ccccc1)C2 (stereo unspecified)	none
C=CCN1C(C(=O)c2ccccc2)=C(OC(C)=O)c2ccccc2S1(=O)=O	none
Cn1nc(C(C)(C)C)cc1NC(=O)Nc1cccc2ccccc12	none
CC(C)[C@H](NS(=O)(=O)c1ccc(F)cc1)C(=O)O	none
O=C(CC(Sc1ccc(C(F)(F)F)cn1)C(=O)O)c1ccc(Br)cc1 (stereo unspecified)	none
Cn1ccnc1SCC(=O)c1ccc(F)c(F)c1	none
C=CCOC(=O)n1c(SC)nc2ccccc21	Dicer processing 3.12
Cc1nc2nc(C(F)(F)F)[nH]n2c(=O)c1C	none
O=C(/C(=C/Nc1cc(C(F)(F)F)cc(C(F)(F)F)c1)[N+](=O)[O-])c1ccc(Cl)c(Cl)c1	none
S=c1[nH]cc(-c2ccc(Cl)cc2)[nH]1	none
N#CCCN/N=C/c1ccc2c(c1)OCO2	none
CN1C=CC=C/C1=C1\N=C(c2ccccc2)OC1=O	none
Cc1cc(C)c2ccc(C3C(=O)c4ccccc4C3=O)nc2c1	none
CCCOc1ccc(C2C(C#N)=C(N)Oc3n[nH]c(CCC)c32)cc1 (stereo unspecified)	none
Cc1csc2nc(CN3CCOCC3)[nH]c(=O)c12	none

Source: PubChem BioAssay (Center for Chemical Genomics, University of Michigan)
